According to PubChem BioAssay AID624418 (National Center for Advancing Translational Sciences (NCATS), 2012):
Screen size: about 410,000 compounds; about 530 (0.13%) were called active. Another 5% or so got no clear call; they are omitted. The call rests on the fitted dose curve; in most records, active means well fitted inhibition curve with a large enough effect; inconclusive means small, poorly fitted or top-dose-only effect, or another doubt; inactive means no such curve, though single readings can be large or run the other way. Only a selection was taken, and actives are over-represented in it overall.

Assay: qHTS of GLP-1 Receptor Inverse Agonists: Cytotox Screen;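 further: loss of luciferase light is scored as toxicity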
Conditions: HEK293 cAMP-luciferase reporter cells, luminescence, 24 h; series mostly up to 38.3 µM; activity change, negative = inhibition: at the top concentration
Excerpt: The overall goal of this project was to develop a novel assay for discovering small molecule ligands for class B1 G protein-coupled receptors (GPCRs). Very few agonists (or inverse agonists) with generally weak activity for this entire group of physiologically important receptors are known to date. To establish proof-of-principle that this critical bottleneck can be overcome with a suitable screening approach, our studies focused on the class B1 receptor for glucagon-like peptide-1 (GLP-1R), a potential therapeutic target for diabetes and neurodegenerative disease.
The assay was developed using a cell-based functional readout. Toward this goal, stably transfected HEK293 cell clones were established that co-express (i) a cAMP-responsive luciferase reporter gene, and (ii) constitutively active GLP-1R that upon ligand interaction inhibit (inverse agonists) the luciferase activity. In addition, two control cell lines were developed: (i) one that express only the cAMP-responsive reporter gene to enable initial exclusion of GLP-1R independent effects of candidate probes; and (ii) one with the reported gene cloned with another constitutively active orphan receptor GPR119 to enable exclusion of GLP-1R independent inhibitor effects of candidate inverse agonists.
To that end, this assay was optimized for 1536-well format and screened against the MLSMR. Then the same collection was run in this cytotoxicity assay where inhibition was the undesired outcome.
NIH Molecular Libraries Probe Production Network [MLPCN]
NIH Chemical Genomics Center [NCGC]
PI Name: Martin Beinborn, Tufts Medical Center
Six ul of cell suspension (200 cells/uL in DMEM + 10% Nu serum + 1% pen-strep) is dispensed in a white solid 1536-well plate. The plates are incubated for 12 hours at 37 deg C at 5% CO2 followed by addition of 23 nL compounds. After 24 hr incubation at 37 deg C and 5% CO2, 3 uL of luciferase assay detection reagent is added. A luminescence read is obtained on the PerkinElmer Viewlux after 12 min incubation at room temperature.
On the % scale 0 is the no-effect control and ±100 the full control effect; potency means the concentration at half of the fitted maximal effect.

Compound	Potency	activity change, negative = inhibition
COc1ccc(-c2nc3cnccn3c2NC2CCCCC2)cc1-c1cccc(Cl)c1	–	77.1% (inactive)
CCOC(=O)[C@]12Cc3cc(OC)ccc3[C@H]1N(C(C)C)C(=O)c1ccccc12	–	-28.2% (inactive)
c1cc2c(c(NC3=NCCCS3)c1)CCCC2	–	-18% (inactive)
Cc1ccc(NC(=O)N(Cc2ccc3c(c2)OCO3)C2CCN(Cc3ccccc3)CC2)cc1F	–	-0.237% (inactive)
CCc1ccc(OCC(=O)N2CCN(CC(=O)Nc3ccccc3Cl)CC2)cc1	–	-14.3% (inactive)
O=C1N[C@H](Cc2c[nH]c3ccccc23)COC(=O)[C@H](Cc2ccc(F)cc2)C/C=C\C[C@H]1CC(=O)N(CCO)Cc1ccccc1	–	-58.3% (inactive)
Cc1nnc(NC(=O)c2cccn(Cc3cccc(F)c3)c2=O)s1	–	4.13% (inactive)
Nc1ccc(-c2sc(N)nc2-c2ccccc2)cc1	–	184% (inactive)
NS(=O)(=O)c1ccc(NC(=O)COC(=O)c2c3c(nc4ccccc24)/C(=C\c2ccc4c(c2)OCO4)CCC3)cc1	–	80.2% (inactive)
O=C(c1cc(S(=O)(=O)N2CCOCC2)ccc1F)N1CCC2(CC1)OCCO2	–	-20.6% (inactive)
Cc1cccc(Cn2cccc(C(=O)Nc3ccc4c(c3)OCCO4)c2=O)c1	–	4.23% (inactive)
COc1ccc(CS(=O)/C(Cl)=C(/Cl)C(=O)Nc2ccc(OC)nc2)cc1 (stereo not given)	3.98 µM (active)	–
COc1ccccc1OC(=O)c1ccc(C)c(S(=O)(=O)N2CCOCC2)c1	–	0.53% (inactive)
C=CC(=O)Nc1ccc(Nc2ccnc(Nc3ccc(N4CCN(C)CC4)cc3)n2)cc1	10 µM (active)	–
CCC1(CC(C)c2ccccc2)C(=O)NC(=O)NC1=O (stereo not given)	–	9.72% (inactive)
CCOc1ccc2nc(Nc3nc4ccc(NC(C)=O)cc4s3)sc2c1	–	37.9% (inactive)
Cc1cc(C)c2c(c1)cc(C)c1nnc(SCC(=O)Nc3cc(C)on3)n12	10 µM (active)	–
O=C(Nc1nnc(-c2ccccc2)o1)c1cccc(S(=O)(=O)N2CCOCC2)c1	10 µM (active)	–
O=C(Nc1ccc(OC(F)(F)F)cc1)c1ccc2c(c1)no[n+]2[O-]	11.2 µM (active)	–
C=CCC[C@@H](Cc1ccc(F)cc1)C(=O)OC[C@H](Cc1c[nH]c2ccccc12)NC(=O)[C@@H](CC=C)CC(=O)N(CCO)Cc1ccccc1	–	7.51% (inactive)
NC(=O)c1sc2nc3c(c(-c4ccccc4)c2c1N)CCC3	–	56.3% (inactive)
CCN(CC)CCCC(C)n1c2nc(=O)[nH]c(=O)c-2nc2cc(Cl)ccc21 (stereo not given)	–	490% (inactive)
CC(C)c1ccc(C=NNc2ccc([N+](=O)[O-])cn2)cc1	–	44.1% (inactive)
O=C(Nc1ccc(Cl)cn1)Nc1cccs1	–	49.1% (inactive)
COc1cccc2sc3cc(NCC[C@@H]4CCCN4C)ccc3c(=O)c12	–	221% (inactive)
